Results reported in the supplement of paper PMC7801607.

What was measured:
CHO = test: % viability of CHO cells (MTT); higher = less toxic; details: 48 h
How it was run: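 CHO cells were seeded at 10^6 cells/well in 200 µL and left overnight to attach. The medium was then replaced with fresh medium containing compound at 2 or 20 µM for 48 h. Survival was read colorimetrically with the tetrazolium (MTT) assay. Percent viability was expressed relative to untreated cells.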

HepG2-A16-CD81 = test: % inhibition of HepG2 viability (CellTiter-Glo); higher = more toxic; details: 5 µM
[1] = system: Plasmodium falciparum NF54 stage IV/V gametocytes; test: % inhibition of gametocyte viability (PrestoBlue); higher = more inhibition; details: 48 h
How it was run: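 Stage IV/V NF54 gametocytes (2% gametocytaemia, 5% haematocrit, 100 µL/well) were exposed to compound at 1 or 5 µM. Incubation was 48 h at 37 °C, stationary and hypoxic, followed by 10 µL PrestoBlue for 2 h. Fluorescence at 612 nm was read on 70 µL of transferred supernatant. Percent inhibition of gametocyte viability was normalised to DMSO and kill controls from a single run.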

[2] = system: Plasmodium falciparum NF54 asexual blood stage; test: % inhibition of asexual blood stage proliferation (pLDH); higher = more inhibition; details: 72 h
How it was run: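 Plasmodium falciparum NF54 ring-stage cultures (1% haematocrit, 2% parasitaemia) were exposed to compound at 2 or 20 µM in 96-well plates. Incubation was 72 h at 37 °C under 4% CO2, 3% O2 and 93% N2. Survival was read colorimetrically at 620 nm with the parasite lactate dehydrogenase assay. Percent inhibition of asexual proliferation was normalised to DMSO and kill controls, and the screen was run on two separate occasions.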

[3] = system: Plasmodium falciparum NF54 stage IV/V gametocytes; test: % inhibition of gametocyte viability (ATP bioluminescence); higher = more inhibition; details: 24 h
How it was run: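 In 96-well plates, compound at 1 or 5 µM was added to 30,000 density-gradient-enriched stage IV/V NF54 gametocytes per well and incubated for 24 h at 37 °C. ATP readout used the Promega BacTiter Glo bioluminescence system. Percent inhibition of gametocyte viability comes from a single run, normalised to control wells.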

[4] = system: Plasmodium falciparum NF54 stage IV/V gametocytes; test: % inhibition of gametocyte viability (luciferase reporter); higher = more inhibition; details: 48 h
How it was run: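 Percent inhibition came from luminescence and was normalised to controls in a single run. Gametocytes (stage IV/V, NF54-Pfs16-GFP-Luc line, 2% gametocytaemia, 2% haematocrit) were treated with compound at 1 or 5 µM and incubated for 48 h at 37 °C without agitation under hypoxia. Readings used 30 µL lysate with 30 µL Promega luciferin substrate on a GloMax-Multi+ reader, integrating for 10 s.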

[5] = system: Plasmodium berghei ANKA liver stage in HepG2-A16-CD81; test: % inhibition of liver stage parasite viability (luciferase); higher = more inhibition; details: 5 µM; 48 h
Procedure: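 Single-concentration screen of the MMV Pandemic Response Box. P. falciparum NF54 asexual blood stages: pLDH assay, 72 h at 37 °C, 2 and 20 µM, n=2. Stage IV/V gametocytes (NF54): luciferase reporter (NF54-Pfs16-GFP-Luc, 48 h), ATP bioluminescence (24 h) and PrestoBlue (48 h) at 1 and 5 µM, n=1. P. berghei liver stage (luciferase in HepG2-A16-CD81, 48 h post infection) at 5 µM, n=4. All normalised to DMSO and kill controls as % inhibition.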
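For % inhibition of HepG2 viability (CellTiter-Glo) in this document: HepG2-A16-CD81 hepatoma cells plated as in the liver-stage assay but without sporozoites, with DMSO wells as negative and 25 µM puromycin as positive control.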

| SMILES | % viability of CHO cells (CHO; 2 µM) [%] | % viability of CHO cells (CHO; 20 µM) [%] | % inhibition of HepG2 viability (HepG2-A16-CD81) [%] | % inhibition of gametocyte viability ([1]; 1 µM) [%] | % inhibition of gametocyte viability ([1]; 5 µM) [%] | % inhibition of asexual blood stage proliferation ([2]; 2 µM) [%] | % inhibition of asexual blood stage proliferation ([2]; 20 µM) [%] | % inhibition of gametocyte viability ([3]; 1 µM) [%] | % inhibition of gametocyte viability ([3]; 5 µM) [%] | % inhibition of gametocyte viability ([4]; 1 µM) [%] | % inhibition of gametocyte viability ([4]; 5 µM) [%] | % inhibition of liver stage parasite viability [5] [%] |
| --- | --- | --- | --- | --- | --- | --- | --- | --- | --- | --- | --- | --- |
| N#Cc1c(F)c(Cl)c(NCc2ccccc2)c(C#N)c1F | 102 | -2.81 | 2.78 | 20.8 | 49.5 | 56.1 | 95.3 | < 0 | 20.5 | 2.47 | 52.5 | 22.3 |
| FC(F)(F)Oc1ccc(Nc2ccc3cccc(Cl)c3n2)cc1 | 101 | 86.1 | 0.506 | 16.2 | < 0 | 31 | 98 | 4.02 | < 0 | < 0 | < 0 | 18 |
| CC(C)CCN1C(=O)C(C2=NS(=O)(=O)c3cc(NS(C)(=O)=O)ccc3N2)=C(O)[C@@H]2[C@H]3CC[C@H](C3)[C@@H]21 | 99.3 | 109 | 6.58 | 9.05 | 13.6 | 37.2 | 56.6 | < 0 | < 0 | 1.44 | 8.86 | 47.3 |
| O=C(c1ccc(F)cc1)N1CCN2C(=O)c3ccccc3C12c1ccccc1 (stereo not drawn) | 116 | 109 | -0.867 | 13.1 | 10.8 | 37.1 | 83.7 | < 0 | < 0 | < 0 | < 0 | 26 |
| Fc1ccc2c(/C=C/c3cccnc3)c[nH]c2c1 | 107 | 117 | 0.955 | < 0 | 6.61 | 4.51 | 61.2 | < 0 | < 0 | < 0 | < 0 | -23.8 |
| Fc1ccc(-c2nc(-c3c[nH]c4ccc(Br)cc34)[nH]c2-c2ccc(F)cc2)cc1 | 97.3 | -2.96 | 1.87 | < 0 | < 0 | 74 | 83.7 | < 0 | < 0 | < 0 | < 0 | 27.7 |
| CCc1ccc(C2CC(C(F)(F)F)n3ncc(C(=O)NCc4ccc(OC)cc4)c3N2)cc1 (stereo not drawn) | 83 | 61.2 | 8.05 | < 0 | 34.6 | 37.2 | 67.7 | 2.93 | 4.83 | < 0 | 6.49 | 32.1 |
| Cc1cc(C)n(O)c(=O)c1 | 108 | 109 | -0.333 | < 0 | 3.7 | -9.1 | 4.56 | < 0 | 3.75 | < 0 | < 0 | 15.5 |
| Cc1cc(O)c2c(c1)C(=O)c1c(I)c(O)c(I)c(O)c1C2=O | 81.3 | 64.1 | 4.29 | < 0 | < 0 | 30.5 | 64.9 | < 0 | < 0 | < 0 | 6.19 | -49.9 |
